Measured values from PubChem BioAssay (Tox21).
Records with an inconclusive call do not appear. Calls of active or inactive are those of the source. Calls come from the whole dose curve; as a rule, active = well fitted curve in the direction sought with a large enough effect in the repeat runs; inconclusive = weak or mixed curves; inactive = no such curve, though single readings can be large; an effect the other way counts as inactive or inconclusive.

Assays:
[1] = Human pregnane X receptor (PXR) small molecule agonists, qHTS cell viability counter screen (AID 1346977); note: nearly all actives have a fitted effect of over 50% in size
Procedure, shortened: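 Fluorescence read-out (CellTiter-Fluor) of viability in PXR-Luc HepG2 cells, multiplexed with the luciferase agonist read. Compounds in DMSO added after 5hr plating; 24hr total exposure at 37C, 5% CO2.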

[2] = Caspase-3/7 induction in HepG2 cells by small molecules, qHTS assay (AID 1346978); note: nearly all actives have a fitted effect of over 15% in size
Procedure, shortened: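 Wild-type HepG2 cells, 2,000/well, settled 5 hr at 37 C and 5% CO2, then compound-treated for 17 hr; caspase-3/7 activity read by luminescent Caspase-Glo 3/7 after 30 min at room temperature.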

[3] = Caspase-3/7 induction in CHO-K1 cells by small molecules, qHTS cell viability counter screen (AID 1346979); note: nearly all actives have a fitted effect of over 35% in size
Procedure, shortened: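 CHO-K1 wt, 1,500 cells/well; 5hr pre-incubation 37C/5% CO2; compound pin transfer (DMSO); 16hr exposure; CellTiter-Fluor added, 1hr, fluorescence read.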

[4] = Caspase-3/7 induction in CHO-K1 cells by small molecules, qHTS assay (AID 1346980); note: nearly all actives have a fitted effect of over 15% in size
Procedure, shortened: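 Wild-type CHO-K1 cells exposed to compounds for 17hr at 37 C, 5% CO2. Caspase-3/7 activity then measured by Caspase-Glo 3/7 luminescence after 30min at room temperature.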

[5] = Caspase-3/7 induction in HepG2 cells by small molecules, qHTS cell viability counter screen (AID 1346981); note: series mostly up to about 92 µM; nearly all actives have a fitted effect of over 30% in size
Procedure, shortened: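 Multiplexed with the caspase-3/7 assay: HepG2 cells, 16 hr compound treatment, CellTiter-Fluor viability detection by fluorescence.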

[6] = molecular target: Nuclear receptor subfamily 1 group I member 2 (Homo sapiens) (UniProt O75469); assay: Human pregnane X receptor (PXR) small molecule agonists, qHTS assay (AID 1346982); note: nearly all actives have a fitted effect of over 35% in size
Procedure, shortened: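 We seeded PXR-Luc HepG2 cells in assay medium containing 5% charcoal-stripped FBS, added compounds 5 hr later, incubated 24 hr, and read luminescence with ONE-Glo reagent.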

[7] = molecular target: Cytochrome P450 2D6 (Homo sapiens) (UniProt P10635); assay: Cytochrome P450 Family 2 Subfamily D Member 6 (CYP2D6) small molecule antagonists: luciferase reporter qHTS assay (AID 1671196); note: nearly all actives have a fitted effect of over 50% in size; note: potency is the fitted concentration of half-maximal effect; for activity change, negative = inhibition: series mostly up to about 120 µM
Procedure, shortened: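 Luminescence (RLU), read 20 min after detection reagent, indicated CYP2D6 conversion of proluciferin to luciferin during a 1 h NADPH-dependent reaction at room temperature.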

[8] = molecular target: Cytochrome P450 2C19 (Homo sapiens) (UniProt P33261); assay: Cytochrome P450 Family 2 Subfamily C Member 19 (CYP2C19) small molecule antagonists: luciferase reporter qHTS assay (AID 1671197); note: series mostly up to about 120 µM; nearly all actives have a fitted effect of over 65% in size
Procedure, shortened: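 Luminescent readout of CYP2C19 activity: luciferin product detected 20 min after adding detection reagent. Before that, compound and enzyme-substrate mix preincubated 10 min at room temperature; NADPH-regenerating system started a 1 h, 37C reaction. Ketoconazole as positive control.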

[9] = molecular target: Cytochrome P450 2C9 (Homo sapiens) (UniProt P11712); assay: Cytochrome P450 Family 2 Subfamily C Member 9 (CYP2C9) small molecule antagonists: luciferase reporter qHTS assay (AID 1671198); note: series mostly up to about 120 µM; nearly all actives have a fitted effect of over 50% in size
Procedure, shortened: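 P450-Glo proluciferin substrate with CYP2C9 enzyme; 10 min RT preincubation, then NADPH regeneration 1 h at 37C; luciferin detection reagent 20 min RT, luminescence in relative luminescence units.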

[10] = molecular target: Cytochrome P450 1A2 (Homo sapiens) (UniProt P05177); assay: Cytochrome P450 Family 1 Subfamily A Member 2 (CYP1A2) small molecule antagonists: luciferase reporter qHTS assay (AID 1671199); note: nearly all actives have a fitted effect of over 50% in size; note: potency is the fitted concentration of half-maximal effect; for activity change, negative = inhibition: series mostly up to about 120 µM
Procedure, shortened: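 CYP1A2 turnover of a luminogenic substrate was quantified after 1 h with NADPH regeneration at room temperature. Furafylline served as positive control.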

[11] = molecular target: Voltage-gated inwardly rectifying potassium channel KCNH2 (Homo sapiens) (UniProt Q12809); assay: Human Ether-a-go-go-Related Gene (hERG) channel small molecule antagonists: fluorescence cell-based qHTS assay (AID 1671200); note: nearly all actives have a fitted effect of over 50% in size; note: potency is the fitted concentration of half-maximal effect;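 for activity change, negative = inhibition: hERG-expressing U2OS cells given a thallium stimulus after FluxOR II dye loading; series mostly up to about 77 µM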
Procedure, shortened: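 Read-out: thallium influx as a surrogate for potassium, tracked as fluorescence (480 nm ex/540 nm em) every second for 2 min after Stimulus Buffer addition in dye-loaded hERG-U2OS cells.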

[12] = molecular target: Cytochrome P450 3A4 (Homo sapiens) (UniProt P08684); assay: Cytochrome P450 Family 3 Subfamily A Member 4 (CYP3A4) small molecule antagonists: luciferase reporter qHTS assay (AID 1671201)
Procedure, shortened: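 Luminescent readout (RLU) proportional to CYP3A4 activity, from luciferin generated off a proluciferin substrate. Enzyme–substrate mix plus compound 10 min at room temp, NADPH regeneration 1 h, detection reagent 20 min.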

[13] = molecular target: Nuclear receptor subfamily 1 group I member 2 (Rattus norvegicus) (UniProt Q9R1A7); assay: Rat pregnane X receptor (rPXR) activation by small molecules, qHTS assay (AID 1346983); conditions: rPXR luciferase reporter cells, One-Glo luminescence, 24 h; active compounds read high; note: nearly all actives have a fitted effect of over 20% in size
Procedure, shortened: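 Cell-based rPXR activation assay: rPXR cells, 2,000 per well, rested 5hr at 37 C, then exposed to compounds in DMSO for 24 hr at 37 C. Luciferase activity read by One-Glo luminescence after 30 min at room temperature.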

[14] = molecular target: Nuclear receptor subfamily 1 group I member 2 (Homo sapiens) (UniProt O75469); assay: CYP3A4 induction through human pregnane X receptor (PXR) by small molecules, qHTS assay (AID 1346984); note: nearly all actives have a fitted effect of over 40% in size
Procedure, shortened: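 qHTS, concentration-response format: HepG2 DPX-2 line, PXR/CYP3A4-luc. Exposure 24 h, 37C. Substrate Luciferin-IPA 3uM final, 3 h. Detection One-Glo, 30 min RT.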

[15] = molecular target: Nuclear receptor subfamily 1 group I member 2 (Homo sapiens) (UniProt O75469); assay: Human pregnane X receptor (PXR) activation by small molecules, qHTS assay (AID 1346985); note: nearly all actives have a fitted effect of over 40% in size
Procedure, shortened: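 DPX-2 cells (HepG2 co-transfected with a PXR response element and a CYP3A4-promoter luciferase construct) were seeded at 2,000 per well, rested 5 hr at 37C, then exposed to DMSO-dissolved compounds for 24 hr. Activation was read as luciferase luminescence.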
% is set by controls: 0 for no effect and ±100 for the full control effect.

Sequence of Nuclear receptor subfamily 1 group I member 2 (Rattus norvegicus) (Q9R1A7 whole entry, looked up): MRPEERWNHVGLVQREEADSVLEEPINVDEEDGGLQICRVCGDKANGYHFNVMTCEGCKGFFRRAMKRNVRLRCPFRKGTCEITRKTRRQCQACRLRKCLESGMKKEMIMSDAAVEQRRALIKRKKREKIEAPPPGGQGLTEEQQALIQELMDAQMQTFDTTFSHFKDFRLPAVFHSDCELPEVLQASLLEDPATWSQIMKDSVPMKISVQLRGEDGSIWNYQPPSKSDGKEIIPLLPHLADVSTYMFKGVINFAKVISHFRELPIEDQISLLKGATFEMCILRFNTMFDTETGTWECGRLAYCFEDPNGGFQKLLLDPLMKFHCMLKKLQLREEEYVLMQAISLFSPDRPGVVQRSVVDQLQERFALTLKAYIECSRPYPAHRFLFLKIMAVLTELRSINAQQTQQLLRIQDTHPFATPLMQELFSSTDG
Sequence of Cytochrome P450 2D6 (Homo sapiens) (P10635 whole entry, looked up): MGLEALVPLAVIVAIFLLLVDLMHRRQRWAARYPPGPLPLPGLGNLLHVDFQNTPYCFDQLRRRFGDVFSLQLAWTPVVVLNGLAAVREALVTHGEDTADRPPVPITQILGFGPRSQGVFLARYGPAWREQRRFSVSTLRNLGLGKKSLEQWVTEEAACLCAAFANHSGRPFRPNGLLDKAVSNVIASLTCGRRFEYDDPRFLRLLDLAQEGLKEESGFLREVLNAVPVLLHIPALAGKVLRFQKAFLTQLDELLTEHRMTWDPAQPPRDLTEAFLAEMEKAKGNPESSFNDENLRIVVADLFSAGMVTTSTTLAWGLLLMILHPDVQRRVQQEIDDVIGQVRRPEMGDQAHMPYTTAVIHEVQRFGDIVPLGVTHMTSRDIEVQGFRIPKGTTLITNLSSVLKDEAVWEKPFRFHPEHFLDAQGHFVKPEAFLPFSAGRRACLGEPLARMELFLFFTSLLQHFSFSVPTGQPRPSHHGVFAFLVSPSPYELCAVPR
Sequence of Cytochrome P450 1A2 (Homo sapiens) (P05177 whole entry, looked up): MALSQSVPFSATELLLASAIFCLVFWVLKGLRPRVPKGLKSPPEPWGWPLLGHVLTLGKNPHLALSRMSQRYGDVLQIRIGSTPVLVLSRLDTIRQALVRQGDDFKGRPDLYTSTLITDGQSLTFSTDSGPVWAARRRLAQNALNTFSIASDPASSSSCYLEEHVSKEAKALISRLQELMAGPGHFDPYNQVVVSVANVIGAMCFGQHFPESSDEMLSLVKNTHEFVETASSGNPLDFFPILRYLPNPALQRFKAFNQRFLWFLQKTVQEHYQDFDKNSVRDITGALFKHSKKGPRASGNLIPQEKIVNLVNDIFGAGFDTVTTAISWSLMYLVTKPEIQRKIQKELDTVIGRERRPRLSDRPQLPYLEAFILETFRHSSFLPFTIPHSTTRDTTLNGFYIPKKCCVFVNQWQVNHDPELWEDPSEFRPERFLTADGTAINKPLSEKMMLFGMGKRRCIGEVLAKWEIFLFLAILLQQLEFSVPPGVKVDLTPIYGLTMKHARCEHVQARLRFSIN
Sequence of Voltage-gated inwardly rectifying potassium channel KCNH2 (Homo sapiens) (Q12809 whole entry, looked up): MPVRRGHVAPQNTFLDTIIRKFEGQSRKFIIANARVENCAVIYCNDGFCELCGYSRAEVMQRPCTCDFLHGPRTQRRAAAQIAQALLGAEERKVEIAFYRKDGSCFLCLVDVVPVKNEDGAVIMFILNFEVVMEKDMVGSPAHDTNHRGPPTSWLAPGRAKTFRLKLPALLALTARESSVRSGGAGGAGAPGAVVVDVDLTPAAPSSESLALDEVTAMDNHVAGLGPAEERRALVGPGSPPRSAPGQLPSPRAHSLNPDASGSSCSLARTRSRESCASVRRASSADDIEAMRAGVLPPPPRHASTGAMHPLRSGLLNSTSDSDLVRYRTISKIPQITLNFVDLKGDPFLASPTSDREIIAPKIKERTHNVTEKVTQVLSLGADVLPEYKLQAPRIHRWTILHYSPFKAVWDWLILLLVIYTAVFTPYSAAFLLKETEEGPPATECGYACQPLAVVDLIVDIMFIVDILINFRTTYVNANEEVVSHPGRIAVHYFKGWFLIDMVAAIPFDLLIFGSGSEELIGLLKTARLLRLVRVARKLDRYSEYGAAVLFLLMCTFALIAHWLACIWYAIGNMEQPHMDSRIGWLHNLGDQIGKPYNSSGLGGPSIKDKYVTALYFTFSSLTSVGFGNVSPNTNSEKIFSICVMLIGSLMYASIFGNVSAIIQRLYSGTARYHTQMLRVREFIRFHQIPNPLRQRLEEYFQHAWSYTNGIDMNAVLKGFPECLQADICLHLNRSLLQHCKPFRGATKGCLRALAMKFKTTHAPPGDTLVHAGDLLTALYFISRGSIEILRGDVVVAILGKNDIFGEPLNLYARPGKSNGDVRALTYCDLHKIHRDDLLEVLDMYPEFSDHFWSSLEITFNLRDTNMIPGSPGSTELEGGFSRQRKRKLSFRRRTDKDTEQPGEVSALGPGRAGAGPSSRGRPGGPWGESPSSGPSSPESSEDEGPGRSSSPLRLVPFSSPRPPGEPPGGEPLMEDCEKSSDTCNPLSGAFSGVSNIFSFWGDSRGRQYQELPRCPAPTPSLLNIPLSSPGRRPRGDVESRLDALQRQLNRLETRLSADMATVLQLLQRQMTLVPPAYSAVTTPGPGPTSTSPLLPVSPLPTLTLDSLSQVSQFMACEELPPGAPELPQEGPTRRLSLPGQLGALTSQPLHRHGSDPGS
Sequence of Nuclear receptor subfamily 1 group I member 2 (Homo sapiens) (O75469 whole entry, looked up): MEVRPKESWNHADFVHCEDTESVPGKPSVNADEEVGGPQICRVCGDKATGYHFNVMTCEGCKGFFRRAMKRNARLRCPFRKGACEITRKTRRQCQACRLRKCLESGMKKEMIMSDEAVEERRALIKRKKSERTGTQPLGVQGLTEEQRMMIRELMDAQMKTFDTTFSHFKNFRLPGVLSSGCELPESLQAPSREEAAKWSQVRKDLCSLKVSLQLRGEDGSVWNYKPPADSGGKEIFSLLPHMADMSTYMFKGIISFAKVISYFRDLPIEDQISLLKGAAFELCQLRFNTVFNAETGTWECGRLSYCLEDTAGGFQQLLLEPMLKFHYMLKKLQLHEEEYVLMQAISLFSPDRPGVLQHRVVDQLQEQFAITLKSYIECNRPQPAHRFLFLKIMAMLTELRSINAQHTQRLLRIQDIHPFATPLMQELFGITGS
Sequence of Cytochrome P450 2C19 (Homo sapiens) (P33261 whole entry, looked up): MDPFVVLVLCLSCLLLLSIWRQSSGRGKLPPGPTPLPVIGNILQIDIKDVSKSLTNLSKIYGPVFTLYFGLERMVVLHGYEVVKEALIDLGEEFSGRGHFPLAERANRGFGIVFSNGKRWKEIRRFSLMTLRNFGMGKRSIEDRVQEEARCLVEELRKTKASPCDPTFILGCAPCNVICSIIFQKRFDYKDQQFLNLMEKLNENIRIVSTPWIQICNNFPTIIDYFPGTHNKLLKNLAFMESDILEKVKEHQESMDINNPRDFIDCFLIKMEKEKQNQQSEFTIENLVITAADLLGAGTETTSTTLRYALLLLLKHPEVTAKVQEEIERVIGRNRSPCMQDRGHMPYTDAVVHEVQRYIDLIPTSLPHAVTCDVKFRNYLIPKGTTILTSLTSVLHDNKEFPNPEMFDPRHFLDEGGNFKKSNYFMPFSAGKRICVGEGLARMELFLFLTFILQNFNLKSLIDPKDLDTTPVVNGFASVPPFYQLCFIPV
Sequence of Cytochrome P450 2C9 (Homo sapiens) (P11712 whole entry, looked up): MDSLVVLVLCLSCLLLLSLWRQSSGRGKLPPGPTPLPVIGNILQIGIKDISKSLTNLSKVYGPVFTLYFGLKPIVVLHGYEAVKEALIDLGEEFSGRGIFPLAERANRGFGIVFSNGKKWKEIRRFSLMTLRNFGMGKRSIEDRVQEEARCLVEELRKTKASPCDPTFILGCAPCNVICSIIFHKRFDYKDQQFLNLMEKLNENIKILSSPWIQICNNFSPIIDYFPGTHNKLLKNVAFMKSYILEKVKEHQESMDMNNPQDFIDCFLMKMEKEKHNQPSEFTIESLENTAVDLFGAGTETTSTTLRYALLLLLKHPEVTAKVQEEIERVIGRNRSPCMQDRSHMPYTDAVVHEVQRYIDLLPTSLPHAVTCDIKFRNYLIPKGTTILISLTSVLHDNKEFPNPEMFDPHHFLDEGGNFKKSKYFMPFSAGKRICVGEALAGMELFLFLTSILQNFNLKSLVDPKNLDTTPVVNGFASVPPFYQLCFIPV
Sequence of Cytochrome P450 3A4 (Homo sapiens) (P08684 whole entry, looked up): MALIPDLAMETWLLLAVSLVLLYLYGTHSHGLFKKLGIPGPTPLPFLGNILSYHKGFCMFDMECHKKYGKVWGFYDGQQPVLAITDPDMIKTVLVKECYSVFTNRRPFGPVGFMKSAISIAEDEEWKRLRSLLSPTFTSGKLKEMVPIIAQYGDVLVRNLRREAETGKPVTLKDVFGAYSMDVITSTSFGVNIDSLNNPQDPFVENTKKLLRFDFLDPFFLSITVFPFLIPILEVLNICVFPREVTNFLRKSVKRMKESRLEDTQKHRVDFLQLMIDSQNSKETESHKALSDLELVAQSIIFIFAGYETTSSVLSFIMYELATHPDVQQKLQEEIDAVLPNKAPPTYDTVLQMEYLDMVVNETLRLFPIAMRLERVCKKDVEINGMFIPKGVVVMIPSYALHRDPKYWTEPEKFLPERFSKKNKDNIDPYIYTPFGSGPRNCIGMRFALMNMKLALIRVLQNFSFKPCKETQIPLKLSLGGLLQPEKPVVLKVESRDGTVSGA

C1OCOCO1
inactive: Potency [1] | Potency [2] | Potency [3] | outcome [4] | Potency [5] | Potency [6] | Potency [7] | Potency [8] | Potency [9] | Potency [10] | Potency [11] | Potency [12]

CC1(C)C(O)C(C)(C)C1O (configuration not stated)
inactive: Potency [1] | Potency [2] | Potency [3] | outcome [4] | Potency [5] | Potency [6] | Potency [7] | Potency [8] | Potency [9] | Potency [10] | Potency [11] | Potency [12]

CCCCC(CC)COC(=O)c1ccccc1O (configuration not stated)
inactive: Potency [1] | Potency [2] | Potency [3] | outcome [4] | Potency [5] | Potency [6] | max activation [13] -4.33% | Potency [14] | Potency [15] | Potency [8] | Potency [9] | Potency [10] | Potency [11] | Potency [12]

N[C@H]1CN(c2c(F)cc3c(=O)c(C(=O)O)cn(C4C[C@H]4F)c3c2Cl)CC12CC2 (some centres not stated)
inactive: Potency [1] | Potency [2] | Potency [3] | outcome [4] | Potency [5] | Potency [6] | Potency [7] | Potency [8] | Potency [9] | Potency [10] | Potency [11]

Cc1cc(O)cc2c1O[C@](C)(CCC[C@H](C)CCC[C@H](C)CCCC(C)C)CC2
inactive: Potency [1] | Potency [2] | Potency [3] | outcome [4] | Potency [5] | Potency [6] | max activation [13] -2.13% | Potency [14] | Potency [15] | Potency [7] | Potency [8] | Potency [11] | Potency [12]

Nc1ccc(S(=O)(=O)Nc2ccnn2-c2ccccc2)cc1
inactive: activity change, negative = cytotoxicity [1] -0.0622% [at 19 µM] | caspase activation [2] 0.58% [at 19 µM] | Potency [3] | caspase-3/7 activation [4] 1.89% [at 19 µM] | activity change, negative = cytotoxicity [5] -0.388% [at 19 µM] | activation [6] -6.08% [at 19 µM] | max activation [13] 8.45% | Potency [14] | Potency [15] | activity change, negative = inhibition [7] 0.38% [at 23.6 µM] | Potency [8] | Potency [10] | activity change, negative = inhibition [11] 4.06% [at 15.8 µM]

C1CN(CCOCCN2CCOCC2)CCO1
inactive: Potency [1] | Potency [2] | Potency [3] | outcome [4] | Potency [5] | Potency [6] | Potency [7] | Potency [8] | Potency [9] | Potency [10] | Potency [11] | Potency [12]

O=C(O)Cc1ccc(CCNS(=O)(=O)c2ccc(Cl)cc2)cc1
inactive: Potency [1] | Potency [2] | Potency [3] | outcome [4] | Potency [5] | Potency [6] | max activation [13] -10% | Potency [14] | Potency [15] | Potency [7] | Potency [8] | Potency [10] | Potency [11] | Potency [12]

NC(=O)Nc1ccccc1
inactive: Potency [1] | Potency [2] | Potency [3] | outcome [4] | Potency [5] | Potency [6] | Potency [7] | Potency [8] | Potency [9] | Potency [10] | Potency [11] | Potency [12]

CC(=O)OCC(CCn1cnc2cnc(N)nc21)COC(C)=O
inactive: Potency [1] | Potency [2] | Potency [3] | outcome [4] | Potency [5] | Potency [6] | max activation [13] -0.776% | Potency [14] | Potency [15] | Potency [8] | Potency [9] | Potency [11] | Potency [12]

CC(C)CCCC(C)N (configuration not stated)
active: Potency [10] 21.9 µM
inactive: Potency [1] | Potency [2] | Potency [3] | outcome [4] | Potency [5] | Potency [6] | max activation [13] -5.35% | Potency [14] | Potency [15] | Potency [7] | Potency [9] | Potency [11] | Potency [12]

CC(C)NCC(O)c1ccc(NS(C)(=O)=O)cc1 (configuration not stated)
active: Potency [7] 36 µM | Potency [11] 22.1 µM
inactive: Potency [1] | Potency [2] | Potency [3] | outcome [4] | Potency [5] | Potency [6] | max activation [13] -1.64% | Potency [14] | Potency [15] | Potency [8] | Potency [9] | Potency [10] | Potency [12]

CCc1nccnc1CC
inactive: activity change, negative = cytotoxicity [1] -1.38% [at 19 µM] | caspase activation [2] 0.2% [at 19 µM] | Potency [3] | caspase-3/7 activation [4] -0.427% [at 19 µM] | activity change, negative = cytotoxicity [5] -4.23% [at 19 µM] | activation [6] -0.742% [at 19 µM] | activity change, negative = inhibition [7] -14% [at 23.6 µM] | Potency [8] | activity change, negative = inhibition [9] 2.92% [at 23.6 µM] | Potency [10] | activity change, negative = inhibition [11] -2.32% [at 15.8 µM] | activity change, negative = inhibition [12] 8.66% [at 23.6 µM]

NC(=O)c1ccc(N)cc1
inactive: Potency [1] | Potency [2] | Potency [3] | outcome [4] | Potency [5] | Potency [6] | Potency [7] | Potency [8] | Potency [9] | Potency [10] | Potency [11] | Potency [12]

N[C@H](C(=O)O)c1ccc(O)cc1
inactive: activity change, negative = cytotoxicity [1] 0.445% [at 19 µM] | caspase activation [2] -0.122% [at 19 µM] | Potency [3] | caspase-3/7 activation [4] -0.938% [at 19 µM] | activity change, negative = cytotoxicity [5] 0.561% [at 19 µM] | activation [6] -2.7% [at 19 µM] | max activation [13] -1.63% | Potency [14] | Potency [15] | activity change, negative = inhibition [7] -10.2% [at 23.6 µM] | Potency [8] | activity change, negative = inhibition [9] -0.95% [at 23.6 µM] | Potency [10] | activity change, negative = inhibition [11] 1.26% [at 15.8 µM] | activity change, negative = inhibition [12] -17% [at 23.6 µM]

CCOC(=O)c1cccc(N)c1
inactive: Potency [1] | Potency [2] | Potency [3] | outcome [4] | Potency [5] | Potency [6] | Potency [14] | Potency [7] | Potency [8] | Potency [9] | Potency [11] | Potency [12]
active: Potency [10] 5.75 µM

N[C@@H](C(=O)N[C@@H]1C(=O)N2C(C(=O)O)=C(Cl)CS[C@H]12)c1ccccc1
inactive: activity change, negative = cytotoxicity [1] 4.82% [at 8.39 µM] | caspase activation [2] 0.709% [at 8.39 µM] | activity change, negative = cytotoxicity [3] 1.61% [at 8.39 µM] | caspase-3/7 activation [4] -1.31% [at 8.39 µM] | activity change, negative = cytotoxicity [5] 4.06% [at 8.39 µM] | activation [6] -7.63% [at 8.39 µM] | max activation [13] -2.39% | Potency [14] | Potency [15] | activity change, negative = inhibition [7] -15.8% [at 10.5 µM] | activity change, negative = inhibition [8] 33.2% [at 10.5 µM] | activity change, negative = inhibition [9] -2.01% [at 10.5 µM] | activity change, negative = inhibition [10] 7.47% [at 10.5 µM] | activity change, negative = inhibition [11] -6.12% [at 6.97 µM] | activity change, negative = inhibition [12] -15.7% [at 10.5 µM]
